The values below come from PubChem BioAssay.

As a reminder, the remaining activity is the signal under treatment as a percentage of the control signal. What is called AC50 is the concentration giving half of the maximal activity seen.

Inconclusive results are not listed. The source made the active and inactive calls. Unless noted, no rule for the calls is given here.

Test [1] can be described thus: stimulators of insulin release from INS-1E, primary screen, cell-based, 5 mM glucose, NPC library (AID 1117329;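 active = compound raises insulin release from rat beta cells at 5 mM glucose, no numeric limit stated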). As to conditions: rat INS-1E insulin secretion, at 10 µM, stronger effect = higher value.
A short description of test [2]: growth inhibition of GSK3B-pretreated HCT116 cells – cell-based, CellTiter-Glo, 0.2 to 20 µM (AID 1117336;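 active = compounds lowering colon cancer cell viability after pretreatment blocking the GSK3B kinase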). As to conditions: HCT116 viability after GSK3B inhibitor, at 20 µM, stronger effect = higher value. On the technique in general: Cellular ATP, detected with luciferase, serves as a proxy for viable cell number.
Test [3] in a line: inhibition of endothelial tube formation, primary screen, imaging, VEGF stimulated, CD31 staining, tube area, NPC library (AID 1117340;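 active = compound that reduces growth-factor-driven endothelial tube area in a mixed cell culture, no cutoff stated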). As to conditions: VEGF-stimulated ADSC/ECFC co-culture, at 10 µM, stronger effect = higher value.
Test [4] can be described thus: glucagon-like peptide 1 release enhancers, primary assay, NCI-H716 cell line, NPC library (AID 1117341;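 active = compound raises GLP1 secretion from the human gut endocrine cells, with no numeric limit stated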). As to conditions: NCI-H716 cells, at 10 µM, stronger effect = higher value.
Test [5] is described as follows: HCT116 colon cancer cell growth inhibition, primary screen, CellTiter-Glo luminescence, NPC library (AID 1117342;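 active = compounds that lower survival of HCT116 colon cancer cells in the luminescence readout, no numeric limit stated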). As to conditions: at 20 µM (top of the series).
The nature of test [6]: CellTiter-Glo luminescent readout of SW480 viability loss, NPC library primary (AID 1117343;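 active = compounds that lower viability of the colon cancer cells in the luminescence readout, with no numeric limit stated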). To be noted: CellTiter-Glo luminescence; at 20 µM (top of the series).
Test [7] can be described thus: decreased DLD-1 cellular survival, CellTiter-Glo luminescent readout, NPC compound collection, primary HTS (AID 1117346;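 active = compounds that lower survival of DLD-1 colon cancer cells in the luminescence readout, no cutoff given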). To be noted: DLD-1 viability, CellTiter-Glo luminescence; at 20 µM (top of the series).
A short description of test [8]: modulation of C. elegans fzo-1 (AID 1259413).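 Also: fzo-1 mutant C. elegans worms in liquid wells.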 To be noted: C. elegans fzo-1 modulator screen, mean read-out; stronger effect = higher value.
Test [9] in a line: differential killing of epithelial or mesenchymal cells, primary screen, imaging, PC-3E GFP, TEM4-18 mCherry, co-culture (AID 1345086;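 active = compounds killing one labelled cell type while sparing the other, by normalised counts and ratio limits, not self-fluorescent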;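 as to all read-outs here: cells exposed to compound for 72 h before imaging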;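 as to red/green cell ratio (normalised): normalised mesenchymal count divided by normalised epithelial count so high means epithelial killing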). As to conditions: imaging cell counts, at 1 µM; for red/green cell ratio (normalised): actives lie on both sides, counts scaled to control wells, 1 = unselective.
For test [10], the system named is Aerobactin synthetase IucA (Klebsiella pneumoniae). Put plainly: IucA aerobactin synthetase inhibitors, biochemical, Tocris library, absorbance (AID 1345561).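 Also: 100% = enzyme without compound and 0% = no enzyme.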 As to conditions: purified IucA enzyme assay, absorbance (OD) read-out; stronger effect = lower value;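 tested at 8 µM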.
Test [11] can be described thus: growth inhibition of DIPG glioma cells, dose response, cell-based, SU-DIPG-XVII, MIPE5.0, CellTiter-Glo, qHTS (AID 1347060; cut-off not given, nearly all actives have AC50 up to about 26 µM). As to conditions: SU-DIPG-XVII viability, CellTiter-Glo ATP luminescence.
Test [12] in a line: growth inhibition of DIPG glioma cells, dose response, cell-based, JHH-DIPG-1, MIPE4.0, CellTiter-Glo, qHTS (AID 1347062; cut-off not given, nearly all actives have AC50 up to about 27 µM). As to conditions: JHH-DIPG-1 viability, CellTiter-Glo ATP luminescence.
A short description of test [13]: growth inhibition of DIPG glioma cells, dose response, cell-based, SU-DIPG-IV, MIPE4.0, CellTiter-Glo, qHTS (AID 1347063; cut-off not given, nearly all actives have AC50 up to about 30 µM;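 also: compound exposure lasted 48 hours before the viability readout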). As to conditions: SU-DIPG-IV viability, CellTiter-Glo ATP luminescence.
The nature of test [14]: growth inhibition of DIPG glioma cells, dose response, cell-based, SU-DIPG-XIII, MIPE5.0, CellTiter-Glo, qHTS (AID 1347064; cut-off not given, nearly all actives have AC50 up to about 23 µM). As to conditions: SU-DIPG-XIII viability, CellTiter-Glo ATP luminescence.
Test [15] is described as follows: growth inhibition of DIPG glioma cells, dose response, cell-based, SU-DIPG-XIII, MIPE4.0, CellTiter-Glo, qHTS (AID 1347061; cut-off not given, nearly all actives have AC50 up to about 37 µM;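 also: cells exposed to compound for 48 hours before readout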). As to conditions: SU-DIPG-XIII viability, CellTiter-Glo ATP luminescence.
The mark [16] stands for this setting: measured here: epithelial PC-3E GFP cell survival.
[17] abbreviates: measured here: mesenchymal TEM4-18 mCherry cell survival.

Take `COc1ccc2nc(S(=O)Cc3ncc(C)c(OC)c3C)[nH]c2c1` (stereo unspecified): the insulin secretion stimulation in [1] was 0.4% (inactive). The viability decrease in test [2] is 13.3% (inactive). Further, the tube area decrease in test [3] is 29.3% (inactive). The GLP1 secretion stimulation in [4] was 1.7% (inactive). The inhibition of viability in test [5] was -0.23% (inactive). Besides, the viability decrease (inhibition) in [6] was -451% (inactive); in test [7] it was -12.7% (inactive). Further, the mean signal in test [8] was 241 (inactive). The red/green cell ratio (normalised) in [9] is 0.98 (inactive). For the same compound, the figures for the normalised cell number in [9] (setting [16]) and in test [9] (setting [17]) were 0.98 and 0.96, respectively. Besides, the remaining activity in test [10] is 103% (inactive). For the same compound, the call in test [11], in test [12], in test [13] and in test [14] was inactive.

Take `CN1CCC(=C2c3ccccc3CC(=O)c3sccc32)CC1`: in [1], the insulin secretion stimulation was 3.05% (inactive). For the same compound, in test [2], the viability decrease is 10.7% (inactive). The tube area decrease in test [3] is -3.1% (inactive). Moreover, the GLP1 secretion stimulation in test [4] is 5.2% (inactive). For the same compound, the inhibition of viability in test [5] is 15.7% (inactive). Further, the viability decrease (inhibition) is 38.1% (inactive) in test [6] and -6.6% (inactive) in test [7]. Besides, the mean signal in [8] is 231 (inactive). For the same compound, the red/green cell ratio (normalised) in test [9] was 0.94 (inactive). Moreover, the normalised cell number in test [9] (setting [16]) is 1.17; in [9] (setting [17]), 1.1. For the same compound, in test [10], the remaining activity was 118% (inactive). Also, the compound was called inactive in [11] and in test [12].

`CN1CCC(=C2c3ccccc3C=Cc3ccccc32)CC1`: the insulin secretion stimulation in [1] was 0.2% (inactive). Besides, in [2], the viability decrease is 48.8% (inactive). The tube area decrease in test [3] was 43.3% (active). For the same compound, the GLP1 secretion stimulation in [4] is 11.9% (inactive). The inhibition of viability in test [5] is 39% (inactive). Moreover, the viability decrease (inhibition) in test [6] was 100% (active); in [7], 31.8% (inactive). In [8], the mean signal was 251 (inactive). The red/green cell ratio (normalised) in test [9] was 1.06 (inactive). Moreover, the normalised cell number in [9] (setting [16]) was 0.91; in test [9] (setting [17]), 0.97. In addition, the remaining activity in test [10] was 104% (inactive). Further, the compound was called inactive in test [11] and in test [14]. Also, in [15], the half-maximal activity concentration (AC50) is 23.5 µM (active).

`NC1CCN(c2nc3c(cc2F)c(=O)c(C(=O)O)cn3-c2ccc(F)cc2F)C1` (stereo unspecified): the insulin secretion stimulation in test [1] is 3.3% (inactive). The viability decrease in [2] is 24.4% (inactive). For the same compound, the tube area decrease in test [3] is 3.6% (inactive). For the same compound, the GLP1 secretion stimulation in test [4] is 2.2% (inactive). The inhibition of viability in test [5] is -9.3% (inactive). The results for the viability decrease (inhibition) in test [6] and in test [7] were -19.3% (inactive) and -39.1% (inactive), respectively. In test [8], the mean signal is 292 (inactive). The red/green cell ratio (normalised) in [9] is 0.9 (inactive). Besides, the normalised cell number in test [9] (setting [16]) was found to be 1.14; in [9] (setting [17]), 1.02.

For `CCOC(=O)c1ncn2c1CN(C)C(=O)c1cc(F)ccc1-2`, in [1], the insulin secretion stimulation was 1.6% (inactive). Further, in test [2], the viability decrease was -39.4% (inactive). In test [3], the tube area decrease is -3.4% (inactive). Also, the GLP1 secretion stimulation in [4] is 0.1% (inactive). Further, the inhibition of viability in [5] was 0.15% (inactive). The viability decrease (inhibition) in test [6] was 17.1% (inactive); in [7], 4% (inactive). Moreover, the mean signal in test [8] is 276 (inactive). In addition, in test [9], the red/green cell ratio (normalised) is 0.89 (inactive). Also, the normalised cell number in [9] (setting [16]) was 0.95; in [9] (setting [17]) it was 0.84. The remaining activity in test [10] is 110% (inactive). Moreover, the outcome in [11], in test [15] and in test [13] was inactive.

On to `CNS(=O)(=O)Cc1ccc2[nH]cc(CCN(C)C)c2c1`, for which, in test [1], the insulin secretion stimulation is 0.3% (inactive). The viability decrease in test [2] is -2.3% (inactive). The tube area decrease in test [3] is 15.1% (inactive). The GLP1 secretion stimulation in test [4] is 1.4% (inactive). The inhibition of viability in test [5] was -2.93% (inactive). For the same compound, the viability decrease (inhibition) in test [6] was 66.2% (active); in [7] it was -3.8% (inactive). Besides, the mean signal in test [8] was 224 (inactive). Besides, in test [9], the red/green cell ratio (normalised) is 1.17 (inactive). Further, the normalised cell number was determined as 1.07 in [9] (setting [16]) and 1.25 in [9] (setting [17]). Further, the remaining activity in test [10] was 127% (inactive). Besides, the outcome in test [15], in test [12] and in test [13] was inactive.

Regarding `COc1ccc(CN2CCN(C(c3ccc(F)cc3)c3ccc(F)cc3)CC2)c(OC)c1OC`, in test [1], the insulin secretion stimulation was 1.6% (inactive). For the same compound, in [2], the viability decrease is 108% (active). In [3], the tube area decrease was -1.5% (inactive). Also, the GLP1 secretion stimulation in test [4] was 2.3% (inactive). Besides, the inhibition of viability in test [5] was 110% (active). For the same compound, the viability decrease (inhibition) in test [6] was 133% (active); in test [7], 101% (active). For the same compound, in [8], the mean signal was 204 (inactive). In test [9], the red/green cell ratio (normalised) was 1.08 (inactive). Further, the normalised cell number in test [9] (setting [16]) came to 0.96; in test [9] (setting [17]) it was 1.03.

With `CC(C)NCC(O)COc1ccc(COCCOC(C)C)cc1` (stereo unspecified), the insulin secretion stimulation in test [1] was 1.2% (inactive). For the same compound, in [2], the viability decrease was 6.2% (inactive). The tube area decrease in test [3] is -2.7% (inactive). In addition, the GLP1 secretion stimulation in [4] is -1.1% (inactive). For the same compound, the inhibition of viability in test [5] is -3.93% (inactive). Moreover, the figures for the viability decrease (inhibition) in test [6] and in [7] were 0% (inactive) and -4.5% (inactive), respectively. The mean signal in test [8] is 229 (inactive). Further, the red/green cell ratio (normalised) in test [9] was 0.9 (inactive). The values for the normalised cell number in [9] (setting [16]) and in test [9] (setting [17]) were 1.05 and 0.94, respectively. For the same compound, the remaining activity in [10] was 120% (inactive). Moreover, the compound was classed as inactive in test [15], in [12] and in test [13].

Regarding `COC(=O)C1=C(C)NC(C)=C(C(=O)OCC(C)C)C1c1ccccc1[N+](=O)[O-]` (stereo unspecified), the insulin secretion stimulation in [1] is 1.25% (inactive). The viability decrease in test [2] is 102% (active). For the same compound, the tube area decrease in test [3] is 15.6% (inactive). The GLP1 secretion stimulation in test [4] was 1.3% (inactive). Besides, in test [5], the inhibition of viability was 97.8% (active). Also, the values for the viability decrease (inhibition) in test [6] and in [7] were 122% (active) and 86.2% (active), respectively. In addition, in test [8], the mean signal was 228 (inactive). Further, in [9], the red/green cell ratio (normalised) was 0.97 (inactive). For the same compound, the normalised cell number is 1.11 in [9] (setting [16]) and 1.08 in [9] (setting [17]).

On to `CCc1nn(CCCN2CCN(c3cccc(Cl)c3)CC2)c(=O)n1CCOc1ccccc1`, for which the insulin secretion stimulation in test [1] is -1.1% (inactive). In addition, in test [2], the viability decrease is 67.2% (active). For the same compound, the tube area decrease in test [3] is 30.7% (inactive). For the same compound, in test [4], the GLP1 secretion stimulation is -2.9% (inactive). Besides, the inhibition of viability in test [5] was 85.7% (active). Also, the viability decrease (inhibition) in test [6] was 91.5% (active); in test [7], 81.3% (active). The mean signal in [8] was 239 (inactive). In addition, the red/green cell ratio (normalised) in test [9] was 1.11 (inactive). The values for the normalised cell number in [9] (setting [16]) and in [9] (setting [17]) were 0.96 and 1.06, respectively. The remaining activity in test [10] was 104% (inactive).

With `COc1ccc(C2CNC(=O)C2)cc1OC1CCCC1` (stereo unspecified), in test [1], the insulin secretion stimulation is 0.8% (inactive). The viability decrease in test [2] was 23.9% (inactive). In addition, the tube area decrease in test [3] is 1.1% (inactive). The GLP1 secretion stimulation in test [4] is 4.4% (inactive). Besides, in test [5], the inhibition of viability was 13.6% (inactive). The viability decrease (inhibition) is 88.4% (active) in [6] and 29.1% (inactive) in test [7]. In addition, in test [8], the mean signal was 251 (inactive). The red/green cell ratio (normalised) in test [9] was 0.93 (inactive). The normalised cell number in test [9] (setting [16]) was found to be 1.05; in test [9] (setting [17]), 0.97. Besides, the remaining activity in test [10] was 98.4% (inactive). In addition, the outcome in [11], in [12], in test [13] and in test [14] was inactive.
